Compound activity: PubChem, several laboratories
The list is not random: actives were taken first. Their share in the collection is about 0.44%.
RmlC RmlD mix – mixture blocks RmlC and RmlD coupled enzyme activity; inhibition, % at 5.5 µM; RmlC/RmlD coupled enzyme inhibition, 384-well mixture HTS; hit rate 0.39% among 110,000; AID 1532; in the data active = inhibition above about 30%, passing the limit was not always enough
YopH inh – inhibitors of Yersinia enterocolitica YopH tyrosine phosphatase; fluorescence Ex485/Em525; inhibition, % (concentration not given with the values); hit rate 0.16% among 140,000; in the data active = inhibition above about 50%
RmlCD fluor art – RmlC/RmlD fluorescence artifact, counter-screen; shares compounds with RmlC RmlD mix; RmlC/RmlD assay fluorescence artifact counter-screen; calls only; hit rate 96% among 360; call rule not given here;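 also: compound alone with no enzyme and no substrates present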
Starred values were filed as active, the others as inactive; i = inactive; / = no result shown; + = active, no number.

SMILES	RmlC RmlD mix	YopH inh	RmlCD fluor art
O=c1[nH]c(Nc2ccccn2)cc2ccccc12	32	/	/
COc1ccc2c(C)cc(=O)oc2c1C	-4	-32	/
CC(C)N(C(=O)COC(=O)c1cc(Cl)cc(Cl)c1N)C(C)C	-7	8	/
COc1ccc(C(=O)Nc2c(Cl)cc(Cl)cc2C(=O)NCCN2CCOCC2)cc1	-4	-20	/
CCOc1cccc(Nc2cc3n(c(=O)n2)CCc2cc(OC)c(OC)cc2-3)c1	10	-13	/
Cc1cc(C)c(C#N)c(SCC(=O)C(C)(C)C)n1	8	11	/
Cc1cc(=O)oc2c(CN3CCC(C)CC3)c(O)c(Cl)cc12	149*	2	+
Cc1c(C(=O)NC(C(C)C)C(C)C)cccc1[N+](=O)[O-]	/	-30	/
CC(CN(C)Cc1ccccc1)OC(=O)c1cccc(F)c1 (centres undefined)	/	-25	/
CN(C(=O)c1cccc(C#N)c1)c1nnc(-c2ccccn2)s1	36*	-29	+
O=C(COC(=O)C1(c2ccccc2)CC1)N1CCN(c2ccc(F)cc2)CC1	1	-50	/
COc1ccc2c(c1)[nH]c1c(=O)n(CCCN3CCOCC3)cnc12	-12	4	/
C=CCNC(=O)NC(=O)COC(=O)/C(C#N)=C/c1cc(C)n(CCC(C)C)c1C	30*	-31	+
COc1cccc(-n2nnnc2SCC(=O)c2cc(OC)ccc2OC)c1	38*	-34	+
COc1cccc(/C=C/c2nc3c(cnn3-c3ccccc3)c(=O)[nH]2)c1	/	/	+
CCOC(=O)c1cnc(-n2nc(C)cc2C)nc1N(CC)CC	15	-31	/
NC(=O)CC(NC(=O)Cc1cccc2ccccc12)c1ccc(N2CCc3ccccc3C2)c([N+](=O)[O-])c1 (centres undefined)	-10	/	/
COc1ccc2cc3cc(C(=O)Nc4cc(OC)c(OC)c(OC)c4)oc3nc2c1	13	-12	/
O=c1[nH]c(Nc2ccc(F)cc2)cc2ccccc12	-15	90*	/
CCC(=O)Nc1nonc1-c1nc2ccccc2n1CCC(C)C	3	57*	/
Cc1ccc(-c2nc3cc(N)ccc3o2)cc1	/	-27	/
CC(C)OC(=O)CC(=O)CSc1nc2c(cc1C#N)CCCC2	59*	-27	+
NC(=O)C1=C[C@@H](c2ccccc2)C[C@@H](OCc2ccc(CO)cc2)O1	-13	/	/
O=C(O[C@H]1[C@H](Oc2ccccc2COC(=O)C2(O)C=CCCC2=O)O[C@H](CO)[C@@H](O)[C@@H]1O)c1ccccc1 (some centres undefined)	-14	/	/
CN(C)Cc1c(O)ccc2oc(Cc3ccccc3)cc12	4	-20	/
SMILES	RmlC RmlD mix	YopH inh	RmlCD fluor art
O=C(c1ccccc1)N1CCN(c2ncnc3sc4c(c23)CCC4)CC1	0	-2	/
CC(C)CCC1CC(CSC(=N)N)OC1=O (centres undefined)	4	-13	/
CCCCCCc1cc2cc(C(=O)Nc3ccccc3OC)c(=O)oc2cc1O	/	-24	/
COc1ccc(NC(=O)C(=O)N/N=C/c2cc(C)n(-c3cccc(Cl)c3Cl)c2C)c(OC)c1	0	-13	/
Cc1ccc(S(=O)(=O)N/N=C/c2ccc(OCC(=O)NC(C)C)cc2)cc1	7	-4	/
CNC(=O)N(C1=NCC(C)(C)S1)c1ccc(F)c(Cl)c1	-11	-44	/
C/C(=N\NC(=O)C1(C)CC1(Br)Br)c1ccc(NC(=O)c2ccc(C)o2)cc1 (centres undefined)	/	-18	/
COC(=O)CON1C(=O)c2ccccc2C1=O	-16	-12	/
CC(=O)Oc1ccc2c(C)cc(=O)[nH]c2c1	64*	-55	+
COc1cccc(/C=N/n2nnc3c(cnn3-c3ccccc3)c2=O)c1	/	-48	/
CCCCCCc1cc2cc(-c3nnc(-c4ccccc4O)o3)c(=O)oc2cc1O	162*	-27	/
CCOc1cc(-c2nc3c(C)cccn3c2NCC2CCCO2)ccc1O (centres undefined)	44*	-31	+
O=C(NNC(=O)c1cc(-c2ccco2)nc2ccccc12)c1ccccc1	/	/	+
O=C1OCC2OC(O)C(O)C(O)C2OC(=O)c2cc(O)c(O)c(O)c2-c2c(O)c(O)c3oc(=O)c4c(c(O)c(O)c5oc(=O)c2c3c54)-c2c1cc(O)c(O)c2O (centres undefined)	35*	/	+
Cc1coc(NC(=O)CSc2nc(-c3ccc(Cl)cc3)cc(C(F)(F)F)c2C#N)n1	4	-4	/
N#Cc1nc(-c2ccc(OCc3ccccc3)cc2)oc1N1CCC(C(N)=O)CC1	/	4	/
CN(C)S(=O)(=O)c1ccc(-c2cn3ccccc3n2)cc1	40*	-27	+
O=C(COC(=O)CNS(=O)(=O)c1cccc(Br)c1)Nc1ccccc1Sc1ccccc1	/	-21	/
COc1ccc(-n2nnnc2-c2cn(C)nc2C(F)(F)F)cc1	20	-32	/
C=CCn1c(=N)c(C#N)cc2c(=O)n3ccccc3nc21	16	-7	/
CN1c2ccsc2C(O)=C(C(=S)Nc2ccc(F)c(Cl)c2)S1(=O)=O	5	18	/
COc1cccc(-c2cc(C(F)(F)F)n3ncc(C(=O)NCC4CCCO4)c3n2)c1 (centres undefined)	8	4	/
Cc1nc2c(c(=O)n1CCC1=CCCCC1)c1nc3ccccc3nc1n2/N=C/c1ccccc1	-5	-11	+
CCC(C)(C)n1nnnc1C(c1cccnc1)N1CCN(c2cccc(C(F)(F)F)c2)CC1 (centres undefined)	11	-7	/
CN1CCN(Cc2c(O)ccc3c(-c4ccccc4)cc(=O)oc23)CC1	-6	-30	/
SMILES	RmlC RmlD mix	YopH inh	RmlCD fluor art
Cc1cc(=O)oc2c(CN3CCCCC3)c(O)c(Cl)cc12	94*	15	+
CN1CC2(Cc3c1ccc1ccccc31)C(=O)OC(C)(C)OC2=O	+	-1	+
COC(=O)C1=CNC=C(C(=O)OC)C1c1cccc(OC)c1	50*	-27	+
Cc1cc(=O)[nH]c2cc(O)ccc12	-2	-64	/
COc1ccc(CNC(=O)NC(C)(C)c2cccc(C(C)(C)NC(=O)NCc3ccc(OC)cc3)c2)cc1	/	-10	/
CCOC(=O)C1=C(C)N(CCCC(=O)O)C(=O)NC1c1cccc(OC)c1 (centres undefined)	0	/	/
COCCn1c(=N)c(C(=O)NCCc2ccc(OC)cc2)cc2c(=O)n3cccc(C)c3nc21	9	-13	/
C=CCn1c(=O)c(C#N)cc2c(=O)n3ccccc3nc21	58*	-47	+
CN(C(=O)c1ccccn1)c1nnc(-c2ccncc2)s1	/	7	/
COC(=O)Cc1c(C)c2ccc(OCC(C)=O)c(C)c2oc1=O	8	-11	/
CN(C(=O)c1ccc(C#N)cc1)c1nnc(-c2ccccn2)s1	40*	37	i
CCN(CC)Cc1c(O)ccc2c(-c3ccccc3)cc(=O)oc12	-8	-32	/
CCOCCCn1c(C)nc2c(c1=O)c1nc3ccccc3nc1n2CCC1=CCCCC1	/	-11	/
CN1CCN(C(=O)C2=C[C@H](c3ccc(C(F)(F)F)cc3)C[C@H](OCc3ccc(CO)cc3)O2)CC1	8	/	/
Cc1ccc(S(=O)(=O)NC(CC(C)C)C(=O)Oc2ccc3c4c(c(=O)oc3c2)CCC4)cc1 (centres undefined)	/	-19	/
COc1ccc(-c2nnc(N(C)C(=O)c3ccno3)s2)cc1	22	-19	/
COc1cc(C)ccc1OCCOc1ccccc1Cl	7	-39	/
Cc1cc2oc(=O)cc(CN3CCC(C)CC3)c2cc1Cl	-21	-40	/
Cc1ccc2nc(NC(=O)c3cccc(-c4cc5ccccc5oc4=O)c3)sc2c1	41*	-11	+
